{"source": "PubChem BioAssay AID2177", "about": "(The Scripps Research Institute Molecular Screening Center, 2009)", "note": "The whole screen tested about 320,000 compounds, of which about 1,200 (0.38%) were called active. The entries come from a sample that favours actives as a whole. Unmarked numbers belong to inactive results.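 How the source made its calls: active means inhibition above the screen-wide mean plus 3 SD, limit set per campaign (cut at about 26% in these data); inactive means the rest.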", "data": [{"molecular_target": "Acyl-protein thioesterase 2 (Homo sapiens) (UniProt O95372)", "sequence (O95372 whole entry, looked up)": "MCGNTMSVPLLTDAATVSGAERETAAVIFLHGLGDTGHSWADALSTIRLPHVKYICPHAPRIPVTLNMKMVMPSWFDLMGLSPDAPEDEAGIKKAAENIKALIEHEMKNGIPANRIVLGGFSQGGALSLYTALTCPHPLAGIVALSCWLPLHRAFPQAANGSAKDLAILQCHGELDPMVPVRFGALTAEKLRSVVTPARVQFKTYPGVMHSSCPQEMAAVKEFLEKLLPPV", "experiment": "inhibition of human lysophospholipase 2 – biochemical, fluorescence polarization, FP-Rh probe ABPP, counter-screen for PME1 inhibitor project, primary screen (AID 2177);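 further: 0% = LYPLA2 with DMSO and 100% = wells lacking LYPLA2 enzyme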", "details": "recombinant LYPLA2, FP-Rh probe fluorescence polarization; at 5.9 µM; hits give high values", "values": [{"compound": "O=C(CN1C(=O)CSc2ncccc21)N1CCOCC1", "inhibition": "-0.09%"}, {"compound": "COc1ccc(/C=C/C(=O)Nc2c(C)nn(C)c2C)cc1COc1ccc(Br)cc1", "inhibition": "-4.58%"}, {"compound": "O=C(COC(=O)c1cc([N+](=O)[O-])ccc1NCc1ccccc1)NC1CCCCC1", "inhibition": "12%"}, {"compound": "Cc1ccc(/C=N/NC(=O)C(NC(=O)c2ccccc2)c2n[nH]c(=O)c3ccccc23)cc1", "note": "(stereo not given)", "inhibition": "40.8% (active)"}, {"compound": "O=C(c1ccc(OC2CCN(Cc3ccccn3)CC2)cc1)N1CCCCCC1", "inhibition": "3.95%"}, {"compound": "O=c1[nH]c2cccnc2n1-c1ccc([N+](=O)[O-])cc1", "inhibition": "0.99%"}, {"compound": "COc1ccc(N2CCN(C(=O)c3cccs3)CC2)cc1", "inhibition": "8.83%"}, {"compound": "O=S(=O)(/N=C(/Nc1ccccc1)c1ccccc1)c1cccs1", "inhibition": "1.19%"}, {"compound": "COc1ccc([N+](=O)[O-])cc1C1NN=C(c2cccc3ccccc23)S1", "note": "(stereo not given)", "inhibition": "7.57%"}, {"compound": "CCOc1ccc(NC(=O)CN(C)C(=O)CCSc2ccc(F)cc2)cc1OCC", "inhibition": "6.29%"}, {"compound": "COCCn1c(SCC(=O)c2[nH]c(C)c(C(C)=O)c2C)nc2ccccc2c1=O", "inhibition": "-1.43%"}, {"compound": "CCOc1ccc(N2CC(C(=O)NCCN3C(=O)S/C(=C\\c4cccnc4)C3=O)CC2=O)cc1", "note": "(stereo not given)", "inhibition": "6.19%"}, {"compound": "COc1cccc(NC(=O)c2ccc(Cn3cc([N+](=O)[O-])cn3)o2)c1", "inhibition": "4.62%"}, {"compound": "Cc1nn(Cc2ccccc2)c(C)c1CNC(=O)c1ccc(F)c(S(=O)(=O)N2CCOCC2)c1", "inhibition": "29.7% (active)"}, {"compound": "CC(=O)Nc1cccc(-c2csc(Nc3cccc(C)n3)n2)c1", "inhibition": "2.92%"}, {"compound": "O=C1C2CCCN2C(=O)N1CCCCN1CCN(c2cccc(C(F)(F)F)c2)CC1", "note": "(stereo not given)", "inhibition": "64.2% (active)"}, {"compound": "O=C(N/N=C/c1cccc(OC(=O)c2ccc([N+](=O)[O-])cc2)c1)c1cccnc1", "inhibition": "-5.79%"}, {"compound": "Cc1cc(OCCCCOc2ccc(C#N)cc2)ccc1[N+](=O)[O-]", "inhibition": "19.5%"}, {"compound": "O=C(Nc1ccc(N2CCN(C(=O)c3cccs3)CC2)cc1)c1cccnc1Cl", "inhibition": "35.9% (active)"}, {"compound": "CC(C)CNC(=O)C(=O)NCC(c1ccc2c(c1)OCO2)N1CCOCC1", "note": "(stereo not given)", "inhibition": "6.19%"}, {"compound": "C[C@@H](NC(=O)OC(C)(C)C)c1nnc(S(=O)(=O)Cc2ccccc2)o1", "inhibition": "-2.33%"}, {"compound": "COc1ccccc1CNC(=O)C1CCN(S(=O)(=O)c2ccc3c(c2)CC(C)N3C(=O)C2CC2)CC1", "note": "(stereo not given)", "inhibition": "14.5%"}, {"compound": "CC(C)N(Cc1ccccc1)C(=O)COC(=O)c1ccccc1SCC(=O)N1CCCC1", "inhibition": "1.65%"}, {"compound": "Cc1ccccc1N1CCN(CCCN2C(=O)C3CCCCN3C2=O)CC1", "note": "(stereo not given)", "inhibition": "-1.82%"}, {"compound": "CC(=O)N1c2ccc(S(=O)(=O)N3CCC(C(=O)NC4CCCCC4C)CC3)cc2CC1C", "note": "(stereo not given)", "inhibition": "-1.87%"}, {"compound": "COc1ccc2c(c1)C=CC1(O2)N(CCO)c2ccccc2C1(C)C", "note": "(stereo not given)", "inhibition": "-20.1%"}, {"compound": "O=C(Nc1ccncc1)c1ccccc1[N+](=O)[O-]", "inhibition": "2.96%"}, {"compound": "COC(=O)/C(=C1\\Oc2ccc(C(C)(C)C)cc2S1)C(F)(F)F", "inhibition": "-3.77%"}, {"compound": "CCC(Cc1ccccc1)NS(=O)(=O)c1ccc2c(c1)NC(=O)CS2", "note": "(stereo not given)", "inhibition": "1.66%"}, {"compound": "O=[N+]([O-])c1ccc(Oc2ccc(F)cc2Br)c2ccncc12", "inhibition": "41.4% (active)"}, {"compound": "CCOC(=O)N1CCN(c2c(NCCN3CCN(c4ccccc4F)CC3)c(=O)c2=O)CC1", "inhibition": "1.74%"}, {"compound": "COc1ccc(C2(CNC(=O)C(c3ccccc3)c3ccccc3)CCOCC2)cc1OC", "inhibition": "0.76%"}, {"compound": "Cn1nc(C(F)(F)F)c2cc(NC(=O)OCC(C)(C)C)sc21", "inhibition": "-2.17%"}, {"compound": "Cc1ccccc1N1CCN(CCCOc2ccc3c(C)cc(=O)oc3c2)CC1", "inhibition": "15.9%"}, {"compound": "Cc1ccccc1OCC(O)CN1CCN(c2ccccn2)CC1", "note": "(stereo not given)", "inhibition": "-3.92%"}, {"compound": "O=C(c1ccco1)N1CCN(C(=S)Nc2cc(F)cc(F)c2)CC1", "inhibition": "33.1% (active)"}, {"compound": "O=C(COc1ccccc1)Nc1ccc(N2CCN(C(=O)c3cccs3)CC2)cc1", "inhibition": "7.89%"}, {"compound": "CCN(CC(=O)Nc1ccccc1OC)C(=O)CC1CC2CCC1C2", "note": "(stereo not given)", "inhibition": "4.24%"}, {"compound": "CCOC(=O)N1CCN(S(=O)(=O)c2ccc3c(c2)C(C)C(=O)N3)CC1", "note": "(stereo not given)", "inhibition": "-2.51%"}, {"compound": "O=C1C=C(c2cccc(Cl)c2)C[C@@H](c2ccc(F)cc2)C1", "inhibition": "0.27%"}, {"compound": "Cc1ccc(N2CCN(C3=NC(=O)/C(=C\\c4cccs4)S3)CC2)cc1", "inhibition": "51.7% (active)"}, {"compound": "Cc1cccc(C)c1OCC(O)CN1CCCCC1", "note": "(stereo not given)", "inhibition": "-4.51%"}, {"compound": "COc1ccc(NC(=O)NCCN2CCN(c3ccc(C)cc3)CC2)c(Cl)c1", "inhibition": "-3.78%"}, {"compound": "Cc1ccc(N2CCN(/N=C/c3cccs3)CC2)cc1", "inhibition": "6.07%"}, {"compound": "Oc1ccc(N=Cc2c(O)ccc3ccccc23)cc1", "inhibition": "32.3% (active)"}, {"compound": "O=C(Cc1ccccn1)c1ccc(O)cc1O", "inhibition": "-2.59%"}, {"compound": "N#Cc1ccc(C2=CC(=O)C[C@H](c3ccc(Cl)cc3)C2)cc1", "inhibition": "43.3% (active)"}, {"compound": "CCOc1ccc(C(=O)NC(=S)Nc2ccc(N3CCOCC3)c(Cl)c2)cc1[N+](=O)[O-]", "inhibition": "26.8% (active)"}, {"compound": "CCOc1ncccc1C(=O)N(CC)CC(=O)Nc1ccc(NC(C)=O)cc1", "inhibition": "-2.58%"}, {"compound": "Oc1ccc(N=Cc2sc3ccccc3c2Cl)cc1", "inhibition": "7.6%"}, {"compound": "O=C(CCN1CCCO1)N1CCCC(N2CCN(c3cccc(C(F)(F)F)c3)CC2)C1", "note": "(stereo not given)", "inhibition": "4.25%"}, {"compound": "COc1ccc(C2=NOC3(CC(=O)N(c4ccc(Cl)cc4)C3=O)C2)c(OC)c1", "note": "(stereo not given)", "inhibition": "7.09%"}, {"compound": "Cc1ccc(C(=O)Cn2cc([N+](=O)[O-])nc2C)cc1", "inhibition": "14.3%"}, {"compound": "Cc1cc(SCC(=O)NCCN2C(=O)CSC2=O)nc2ccccc12", "inhibition": "-4.03%"}, {"compound": "CSc1cccc(NC(=O)CN2C(=O)COc3ccc(S(=O)(=O)N4CCOCC4)cc32)c1", "inhibition": "35.7% (active)"}]}]}
